The nature of assay [1]: ATG_NF_kB_CIS: Attagene CIS-FACTORIAL HepG2 Assay for human Nuclear Factor Kappa B (NF-kB) (AID 2282991). Particulars: HepG2 Attagene cis-factorial NF-kB reporter mRNA; actives raise or lower the signal. Summed up: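 Measures mRNA induction of an NF-kB-responsive cis-element reporter in HepG2 cells transfected with multiple reporter units, sampled 24 h post-dosing; quantified by fluorescence after RT-PCR and capillary electrophoresis, fitted for activation or inhibition against DMSO.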

The nature of assay [2]: ATG_NRF2_ARE_CIS: Attagene CIS-FACTORIAL HepG2 Assay for human Nuclear Factor Erythroid 2 Related Factor 2 (NFR2) response to Antioxidant Response Elements (ARE) (AID 2282992). The conditions noted are these: HepG2 Attagene ARE/NRF2 reporter, transcription factor activity; actives raise or lower the signal. Summed up: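 Endogenous transcription factor activity read out as reporter transcript levels (RT-PCR plus capillary electrophoresis, fluorescence) in transiently transfected HepG2 cells. Measured at 24 h after dosing; gain or loss of signal fitted versus DMSO.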

Assay [3] in a line: ATG_Oct_MLP_CIS: Attagene CIS-FACTORIAL HepG2 Assay for human Octamer-Binding Transcription Factor (Oct) (AID 2282993). Particulars: HepG2 Attagene cis-factorial Oct reporter, mRNA; actives raise or lower the signal. The method, boiled down:
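Transient MRTU transfection of HepG2 → 24 h compound treatment → RNA isolation, reverse transcription, PCR → 6-FAM primer extension, HpaI digest → capillary electrophoresis. Activity fitted both directions against DMSO.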

In assay [4] the target is Cellular tumor antigen p53 (Homo sapiens) (UniProt P04637). Nature of the assay: ATG_p53_CIS: Attagene CIS-FACTORIAL HepG2 Assay for human p53 Transcription Factor (AID 2282994). Particulars: HepG2 p53 cis-element reporter, Attagene mRNA; actives raise or lower the signal. Summed up:
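Endogenous p53 activity read in transiently transfected HepG2 from a cis-element-driven reporter transcript after 24 h exposure. RNA reverse-transcribed, PCR-amplified, fluorescently labelled and sized by capillary electrophoresis; gain or loss fitted against DMSO baseline.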

Assay [5] can be described thus: BSK_3C_TissueFactor: BioMAP Diversity Plus: 3C Assay for Tissue Factor Biomarker Activity (AID 2282997). Particulars: BioMAP 3C HUVEC, tissue factor biomarker readout; actives raise or lower the signal. Summed up:
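In this endothelial system, HUVEC are treated for 24 h and Tissue Factor is assessed by ELISA, normalised to DMSO.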

Assay [6] in a line: BSK_3C_uPAR: BioMAP Diversity Plus: 3C Assay for Urokinase-type plasminogen activator receptor (uPAR) Biomarker Activity (AID 2282998). The conditions noted are these: BioMAP 3C HUVEC, uPAR biomarker ELISA; actives raise or lower the signal. The method, boiled down: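 ELISA readout of uPAR on human vascular endothelium (umbilical vein primary cells), taken 24 h after chemical dosing. Increases and decreases are both fitted relative to DMSO vehicle.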
(ELISA stands for enzyme-linked immunosorbent assay.)

Assay [7] in a line: BSK_3C_VCAM1: BioMAP Diversity Plus: 3C Assay for Vascular cell adhesion molecule 1 (VCAM1) Biomarker Activity (AID 2282999). The conditions noted are these: BioMAP 3C HUVEC, VCAM1 ELISA, cytokine-stimulated; actives raise or lower the signal. The method, boiled down:
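HUVEC primary cells, 24 h compound exposure; VCAM-1 by ELISA; gain/loss of signal fitted bidirectionally vs DMSO baseline.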

Assay [8] is described as follows: BSK_4H_Eotaxin3: BioMAP Diversity Plus: 4H Assay for Eotaxin 3 Biomarker Activity (AID 2283000).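 For outcome: CCL26 protein level quantified by ELISA in parallel with SRB cytotoxicity check.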 Particulars: primary human endothelial cells (HUVEC); actives raise or lower the signal. The method, boiled down: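 ELISA quantitation of CCL26 (Eotaxin-3) protein from chemically dosed human vascular endothelial cells at 24 h; increases and decreases both scored relative to DMSO-treated baseline.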

Assay [9] concerns the target human Peroxisome Proliferator-activated Receptor alpha (PPARa), PPARA (gene 5465) (UniProt Q07869). Nature of the assay: ATG_PPARa_TRANS: Attagene TRANS-FACTORIAL HepG2 Assay for human Peroxisome Proliferator-activated Receptor alpha (PPARa) (AID 2283001; active = hit-call score of the fitted dose curve at least 0.9, where 1 is the maximum;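 for AC50: potency for gain of reporter signal over DMSO so agonist or activator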). The method, boiled down: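 Transient HepG2 transfection, GAL4-UAS reporters, NR-Gal4 chimeras; 24 h compound exposure. Readout: reporter transcripts by RT-PCR, 6-FAM primer extension, HpaI digest, capillary electrophoresis. Positive direction vs DMSO baseline.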

Read-out in assay [10]: Intercellular Adhesion Molecule 1 (ICAM1), ICAM1 (gene 3383)
Nature of the assay: BSK_3C_ICAM1: BioMAP Diversity Plus: 3C Assay for Intercellular Adhesion Molecule 1 (ICAM1) Biomarker Activity (AID 2283003). The conditions noted are these: primary human endothelial cells (HUVEC); actives raise or lower the signal. Summed up:
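ELISA read-out of ICAM-1; HUVEC (primary human), 3C system, 24 h post-dosing; bidirectional fit vs DMSO baseline.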

The nature of assay [11]: BSK_3C_Proliferation: Cell Proliferation Assessment in the BioMAP Diversity Plus: 3C Assay (AID 2283006).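 Note: potency may reflect either rise or fall in cell number versus DMSO.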 Particulars: primary human endothelial cells (HUVEC). The method, boiled down: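 HUVEC, sub-confluent; 48 h chemical exposure; 10% TCA fix, 0.1% SRB stain, A560 total protein. Gain or loss of signal fitted both directions vs DMSO control.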
Assay [12] addresses Peroxisome proliferator-activated receptor gamma (Homo sapiens) (UniProt P37231). Nature of the assay: ATG_PPARg_TRANS: Attagene TRANS-FACTORIAL HepG2 Assay for human Peroxisome Proliferator-activated Receptor-gamma (PPARg) (AID 2283007; active = hit-call score of the fitted dose curve at least 0.9, where 1 is the maximum). Summed up:
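Gain-of-signal endpoint relative to DMSO, derived from reporter mRNA levels quantified by RT-PCR and capillary electrophoresis. Cells were HepG2 transiently expressing a chimeric NR-Gal4 construct with GAL4-UAS reporters, exposed to chemicals for 24 h.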

Assay [13] deals with Nuclear receptor subfamily 1 group I member 2 (Homo sapiens) (UniProt O75469). Nature of the assay: ATG_PXR_TRANS: Attagene TRANS-FACTORIAL HepG2 Assay for human Pregnane X Receptor (PXR) (AID 2283008; active = hit-call score of the fitted dose curve at least 0.9, where 1 is the maximum). The method, boiled down: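 Transactivation by exogenous PXR–GAL4 fusion measured as reporter transcript induction after 24 h compound treatment of transfected human HepG2 cells. Read-out via RT-PCR and capillary electrophoresis of labelled fragments, fitted upward relative to DMSO.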

In assay [14] the target is Retinoic acid receptor RXR-alpha (Homo sapiens) (UniProt P19793). The experiment in a line: ATG_RXRa_TRANS: Attagene TRANS-FACTORIAL HepG2 Assay for human Retinoid X Receptor alpha (RXRa) (AID 2283012; active = hit-call score of the fitted dose curve at least 0.9, where 1 is the maximum). Summed up:
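Read-out: fluorescent reporter-transcript fragments quantified by capillary electrophoresis after RT-PCR. Transiently transfected HepG2 cells carrying GAL4-UAS reporters and NR-GAL4 chimeras were exposed to chemical for 24 h; activity scored as increase over DMSO.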

Assay [15] addresses human Peroxisome Proliferator-activated Receptor delta (PPARd), PPARD (gene 5467) (UniProt Q03181). Nature of the assay: ATG_PPARd_TRANS: Attagene TRANS-FACTORIAL HepG2 Assay for human Peroxisome Proliferator-activated Receptor delta (PPARd) (AID 2283002; active = hit-call score of the fitted dose curve at least 0.9, where 1 is the maximum). The method, boiled down:
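HepG2 cells transiently transfected with GAL4-UAS multiplexed reporter units driven by exogenous chimeric NR-GAL4 proteins; 24 h compound exposure. Reporter mRNA measured by RT-PCR, 6-FAM primer extension, HpaI digestion and capillary electrophoresis; gain of signal fitted relative to DMSO.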

The target in assay [16] is human Retinoic Acid Receptor beta (RARb), RARB (gene 5915) (UniProt P10826). The experiment in a line: ATG_RARb_TRANS: Attagene TRANS-FACTORIAL HepG2 Assay for human Retinoic Acid Receptor beta (AID 2283004; active = hit-call score of the fitted dose curve at least 0.9, where 1 is the maximum). Summed up:
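Fluorescent capillary-electrophoresis detection of GAL4-UAS reporter mRNA defines the endpoint, with induction over DMSO-treated wells scored as activity. Transiently transfected human hepatoma HepG2 cells expressing exogenous NR–Gal4 proteins are exposed to test chemicals for 24 h.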

Assay [17] concerns the target human RAR-related Orphan Receptor gamma (RORg), RORC (gene 6097) (UniProt P51449). Nature of the assay: ATG_RORg_TRANS: Attagene TRANS-FACTORIAL HepG2 Assay for human RAR-related Orphan Receptor gamma (RORg) (AID 2283011; active = hit-call score of the fitted dose curve at least 0.9, where 1 is the maximum). The method, boiled down: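 Chimeric RORg-Gal4 transactivation in transfected HepG2; 24 h exposure; RT-PCR/capillary electrophoresis readout of reporter mRNA, DMSO baseline.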

For assay [18], the target named is Retinoic acid receptor alpha (Homo sapiens) (UniProt P10276). Nature of the assay: ATG_RARa_TRANS: Attagene TRANS-FACTORIAL HepG2 Assay for human Retinoic Acid Receptor alpha (RARa) (AID 2283005; active = hit-call score of the fitted dose curve at least 0.9, where 1 is the maximum). Summed up:
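HepG2 transiently transfected with multiplex GAL4-UAS reporter units including a human RARa–GAL4 chimera; 24 h compound exposure. Reporter mRNA quantified by RT-PCR, 6-FAM labeling and capillary electrophoresis; gain of signal versus DMSO.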

In assay [19] the target is human Retinoic Acid Receptor gamma (RARg), RARG (gene 5916) (UniProt P13631). Nature of the assay: ATG_RARg_TRANS: Attagene TRANS-FACTORIAL HepG2 Assay for human Retinoic Acid Receptor gamma (RARg) (AID 2283009; active = hit-call score of the fitted dose curve at least 0.9, where 1 is the maximum). Summed up: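 Readout: reporter transcript levels via RT-PCR, 6-FAM primer-extension labelling, HpaI digestion and capillary electrophoresis. Cells: HepG2 carrying transfected RARg-GAL4 chimera plus UAS reporter set. Dosing 24 h; DMSO negative control.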

Values joined by “and” are separate entries in the source; they are usually repeats but may differ in a detail not shown here. Equal entries are not always repeated. Records with an inconclusive call do not appear. Some structures have more than one record in an assay (separate samples or runs), and their calls can disagree. Active and inactive are the calls of the source. Rule for the calls, unless noted: active = hit-call score of the fitted dose curve at least 0.9, where 1 is the maximum; inactive = score below 0.9.

Sequence of Peroxisome proliferator-activated receptor gamma (Homo sapiens) (P37231 whole entry, looked up, the tested form may be a part): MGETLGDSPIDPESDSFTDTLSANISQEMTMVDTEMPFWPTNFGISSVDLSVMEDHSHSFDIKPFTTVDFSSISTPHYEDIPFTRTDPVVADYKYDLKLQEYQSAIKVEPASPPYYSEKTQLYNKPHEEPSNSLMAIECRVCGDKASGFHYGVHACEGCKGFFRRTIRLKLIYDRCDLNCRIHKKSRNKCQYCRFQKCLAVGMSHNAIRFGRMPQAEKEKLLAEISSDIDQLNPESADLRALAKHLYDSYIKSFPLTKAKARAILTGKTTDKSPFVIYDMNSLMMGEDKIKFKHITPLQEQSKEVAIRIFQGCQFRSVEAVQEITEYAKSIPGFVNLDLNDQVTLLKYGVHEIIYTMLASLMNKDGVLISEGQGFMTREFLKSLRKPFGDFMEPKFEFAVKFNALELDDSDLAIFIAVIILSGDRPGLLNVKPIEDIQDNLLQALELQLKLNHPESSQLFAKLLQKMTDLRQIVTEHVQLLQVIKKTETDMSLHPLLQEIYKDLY
Sequence of human Peroxisome Proliferator-activated Receptor alpha (PPARa), PPARA (gene 5465) (Q07869 whole entry, looked up, the tested form may be a part): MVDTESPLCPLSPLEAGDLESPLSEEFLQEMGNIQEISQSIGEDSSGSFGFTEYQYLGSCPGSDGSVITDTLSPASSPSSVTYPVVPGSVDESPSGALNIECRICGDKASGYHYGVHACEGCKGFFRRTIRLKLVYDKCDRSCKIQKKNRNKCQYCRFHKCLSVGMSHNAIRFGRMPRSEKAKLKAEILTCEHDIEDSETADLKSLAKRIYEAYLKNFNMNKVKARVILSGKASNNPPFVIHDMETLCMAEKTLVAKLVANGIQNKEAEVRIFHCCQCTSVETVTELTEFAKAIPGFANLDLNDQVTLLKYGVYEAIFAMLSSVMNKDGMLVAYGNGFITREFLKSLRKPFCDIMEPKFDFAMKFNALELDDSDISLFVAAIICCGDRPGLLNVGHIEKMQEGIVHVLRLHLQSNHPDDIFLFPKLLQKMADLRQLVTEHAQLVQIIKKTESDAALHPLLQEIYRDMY
Sequence of human Peroxisome Proliferator-activated Receptor delta (PPARd), PPARD (gene 5467) (Q03181 whole entry, looked up, the tested form may be a part): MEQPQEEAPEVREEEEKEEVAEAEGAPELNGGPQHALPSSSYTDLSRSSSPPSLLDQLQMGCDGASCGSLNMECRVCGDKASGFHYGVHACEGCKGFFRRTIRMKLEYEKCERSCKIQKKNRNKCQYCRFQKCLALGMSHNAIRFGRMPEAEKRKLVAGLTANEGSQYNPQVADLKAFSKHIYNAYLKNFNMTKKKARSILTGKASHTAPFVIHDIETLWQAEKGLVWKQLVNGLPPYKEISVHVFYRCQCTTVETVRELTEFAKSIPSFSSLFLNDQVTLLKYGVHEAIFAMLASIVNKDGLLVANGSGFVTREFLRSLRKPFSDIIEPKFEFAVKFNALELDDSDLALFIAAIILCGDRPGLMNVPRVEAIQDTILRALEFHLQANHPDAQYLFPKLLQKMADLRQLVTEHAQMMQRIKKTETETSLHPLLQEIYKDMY
Sequence of Cellular tumor antigen p53 (Homo sapiens) (P04637 whole entry, looked up): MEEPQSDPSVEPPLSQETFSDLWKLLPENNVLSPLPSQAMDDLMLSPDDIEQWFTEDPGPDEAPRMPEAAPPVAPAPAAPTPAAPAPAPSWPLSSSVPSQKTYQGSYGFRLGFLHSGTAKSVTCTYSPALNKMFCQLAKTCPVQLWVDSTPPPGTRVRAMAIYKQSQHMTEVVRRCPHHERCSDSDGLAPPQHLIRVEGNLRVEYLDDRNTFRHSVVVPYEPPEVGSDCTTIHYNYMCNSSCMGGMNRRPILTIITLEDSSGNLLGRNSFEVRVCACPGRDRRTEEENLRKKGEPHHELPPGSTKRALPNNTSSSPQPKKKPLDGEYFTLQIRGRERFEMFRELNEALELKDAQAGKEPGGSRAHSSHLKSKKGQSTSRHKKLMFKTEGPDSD
Sequence of Nuclear receptor subfamily 1 group I member 2 (Homo sapiens) (O75469 whole entry, looked up, the tested form may be a part): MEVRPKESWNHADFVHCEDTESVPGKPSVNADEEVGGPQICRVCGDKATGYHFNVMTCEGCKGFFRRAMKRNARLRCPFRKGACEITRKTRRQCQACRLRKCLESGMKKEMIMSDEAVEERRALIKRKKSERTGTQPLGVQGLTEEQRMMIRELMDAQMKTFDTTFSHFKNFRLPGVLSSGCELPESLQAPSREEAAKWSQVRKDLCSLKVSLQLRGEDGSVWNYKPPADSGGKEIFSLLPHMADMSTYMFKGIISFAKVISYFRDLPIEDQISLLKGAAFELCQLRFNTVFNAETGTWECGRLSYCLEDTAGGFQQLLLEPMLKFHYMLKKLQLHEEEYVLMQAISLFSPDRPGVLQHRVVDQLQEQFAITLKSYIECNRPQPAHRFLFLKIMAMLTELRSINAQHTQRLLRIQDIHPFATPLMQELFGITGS
Sequence of human RAR-related Orphan Receptor gamma (RORg), RORC (gene 6097) (P51449 whole entry, looked up, the tested form may be a part): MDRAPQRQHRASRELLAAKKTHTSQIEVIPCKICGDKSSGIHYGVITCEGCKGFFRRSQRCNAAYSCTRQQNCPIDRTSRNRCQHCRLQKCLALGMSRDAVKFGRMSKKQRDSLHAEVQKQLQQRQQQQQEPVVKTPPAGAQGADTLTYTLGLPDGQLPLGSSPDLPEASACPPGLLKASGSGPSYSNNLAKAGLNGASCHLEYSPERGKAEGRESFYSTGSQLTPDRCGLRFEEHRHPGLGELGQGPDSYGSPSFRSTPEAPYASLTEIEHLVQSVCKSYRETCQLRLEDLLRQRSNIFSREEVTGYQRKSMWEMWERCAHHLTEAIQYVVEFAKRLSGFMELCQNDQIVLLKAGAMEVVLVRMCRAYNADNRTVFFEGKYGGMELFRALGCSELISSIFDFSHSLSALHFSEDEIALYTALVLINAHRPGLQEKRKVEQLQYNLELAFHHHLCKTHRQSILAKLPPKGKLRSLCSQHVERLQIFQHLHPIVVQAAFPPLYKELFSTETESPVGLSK
Sequence of Retinoic acid receptor RXR-alpha (Homo sapiens) (P19793 whole entry, looked up, the tested form may be a part): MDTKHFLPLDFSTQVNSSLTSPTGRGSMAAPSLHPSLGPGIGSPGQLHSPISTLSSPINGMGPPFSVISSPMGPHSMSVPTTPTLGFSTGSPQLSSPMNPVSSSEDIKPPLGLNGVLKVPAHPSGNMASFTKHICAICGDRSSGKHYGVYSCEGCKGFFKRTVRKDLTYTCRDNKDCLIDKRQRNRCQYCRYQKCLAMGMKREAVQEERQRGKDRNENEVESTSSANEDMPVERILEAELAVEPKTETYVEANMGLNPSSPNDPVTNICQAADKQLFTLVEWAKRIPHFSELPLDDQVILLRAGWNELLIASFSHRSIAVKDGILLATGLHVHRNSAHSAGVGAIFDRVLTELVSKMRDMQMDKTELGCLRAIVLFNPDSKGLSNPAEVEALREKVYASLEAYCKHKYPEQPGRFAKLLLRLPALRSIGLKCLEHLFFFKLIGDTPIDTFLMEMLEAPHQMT
Sequence of human Retinoic Acid Receptor beta (RARb), RARB (gene 5915) (P10826 whole entry, looked up, the tested form may be a part): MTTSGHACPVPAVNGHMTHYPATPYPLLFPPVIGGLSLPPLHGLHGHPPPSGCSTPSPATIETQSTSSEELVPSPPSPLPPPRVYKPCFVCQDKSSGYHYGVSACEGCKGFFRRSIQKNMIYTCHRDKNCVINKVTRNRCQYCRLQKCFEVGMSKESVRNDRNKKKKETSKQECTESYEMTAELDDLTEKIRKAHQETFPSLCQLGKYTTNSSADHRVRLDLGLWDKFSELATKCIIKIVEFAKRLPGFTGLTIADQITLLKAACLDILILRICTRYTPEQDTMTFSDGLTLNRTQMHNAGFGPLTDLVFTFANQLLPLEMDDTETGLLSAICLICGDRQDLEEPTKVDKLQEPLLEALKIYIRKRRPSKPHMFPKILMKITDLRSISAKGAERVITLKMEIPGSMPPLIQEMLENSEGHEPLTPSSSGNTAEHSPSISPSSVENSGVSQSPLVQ
Sequence of Retinoic acid receptor alpha (Homo sapiens) (P10276 whole entry, looked up, the tested form may be a part): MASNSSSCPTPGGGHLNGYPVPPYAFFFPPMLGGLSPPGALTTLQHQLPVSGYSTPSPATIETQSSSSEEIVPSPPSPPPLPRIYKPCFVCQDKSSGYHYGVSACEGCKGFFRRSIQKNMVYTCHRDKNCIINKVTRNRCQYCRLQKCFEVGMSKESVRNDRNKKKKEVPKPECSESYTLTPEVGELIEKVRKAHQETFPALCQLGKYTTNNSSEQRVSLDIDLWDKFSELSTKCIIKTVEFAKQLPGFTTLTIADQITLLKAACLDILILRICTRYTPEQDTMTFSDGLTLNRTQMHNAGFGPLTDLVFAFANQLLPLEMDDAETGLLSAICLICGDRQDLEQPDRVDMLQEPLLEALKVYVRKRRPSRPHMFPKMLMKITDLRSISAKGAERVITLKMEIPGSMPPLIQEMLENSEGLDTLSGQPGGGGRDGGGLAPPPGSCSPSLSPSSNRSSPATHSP
Sequence of human Retinoic Acid Receptor gamma (RARg), RARG (gene 5916) (P13631 whole entry, looked up, the tested form may be a part): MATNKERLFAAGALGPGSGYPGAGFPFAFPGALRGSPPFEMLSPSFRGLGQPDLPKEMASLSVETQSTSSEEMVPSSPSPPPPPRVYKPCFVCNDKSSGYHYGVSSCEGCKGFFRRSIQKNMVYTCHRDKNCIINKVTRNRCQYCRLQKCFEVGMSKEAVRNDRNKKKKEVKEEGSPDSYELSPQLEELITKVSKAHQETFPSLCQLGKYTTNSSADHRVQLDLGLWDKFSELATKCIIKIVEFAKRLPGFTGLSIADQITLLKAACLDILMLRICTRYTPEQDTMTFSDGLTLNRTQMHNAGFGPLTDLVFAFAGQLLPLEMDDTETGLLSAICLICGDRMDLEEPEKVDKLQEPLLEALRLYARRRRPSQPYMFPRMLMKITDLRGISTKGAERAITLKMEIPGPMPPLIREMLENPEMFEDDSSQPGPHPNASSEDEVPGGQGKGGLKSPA

The AC50 is the concentration giving half of the maximal activity seen. Take `O=c1oc2ccccc2c(O)c1C(CC(O)c1ccc(-c2ccc(Br)cc2)cc1)c1ccccc1` (configuration not stated): the AC50 in [1] is 48400 nM (active); in [2] it was 7570 nM (active); in [3], 40900 nM (active); in assay [4], 53.2 µM (active) and 21.3 µM (active); in [5], 12700 nM (active); in [6] it was 5920 nM (active). Besides, the AC50 was 21600 nM (active) in [7]; 16900 nM (active) in assay [8]; 25300 nM (active) in assay [9]; 27200 nM (active) in assay [10]; 6580 nM (active) in assay [11]; 3.95 µM (active) and 676 nM (active) in assay [12]. Further, the AC50 in assay [13] was 5.19 µM (active) and 7.74 µM (active). Besides, the outcome in assay [1], in assay [2], in assay [3], in [9] and in assay [14] was inactive.

On to `CC(C)(COCC1CO1)COCC1CO1` (configuration not stated), for which the call in assay [1], in assay [3], in [4], in [6], in [7] and in [8] was inactive. The call in assay [15], in [10], in assay [16], in assay [12], in assay [13] and in [17] was inactive. For the same compound, the results for the AC50 in assay [2], in assay [5] and in assay [11] were 49800 nM (active), 3970 nM (active) and 20000 nM (active), respectively.

With `C=CCCl`, the outcome in [1], in assay [2], in [3], in [4], in assay [9] and in assay [15] was inactive. In addition, the compound was called inactive in [18], in [12], in [13], in [19] and in assay [17].

With `[Cl][Sn]([c]1ccccc1)([c]1ccccc1)[c]1ccccc1`, the AC50 in assay [1] is 232 nM (active); in assay [2], 78.5 nM (active); in [3], 250 nM (active); in assay [4], 167 nM (active); in assay [5], 297 nM (active); in assay [6] it was 141 nM (active). Besides, the half-maximal activity concentration (AC50) in [7] was 177 nM (active); in assay [8], 98.5 nM (active); in [15], 249 nM (active); in assay [10] it was 318 nM (active); in [11] it was 51.8 nM (active); in assay [12], 46.4 nM (active). In addition, in assay [14], the AC50 is 233 nM (active).

Source of the values: PubChem BioAssay (EPA / NIEHS).
